About 83,000 compounds went through this panel and 20% of them were active in at least one assay; those are over-represented in the sample as a whole.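 How to read the values: 0–100, growth inhibition (40 = 60% inhibited); 0, no net growth; -100 to 0, cell death (-40 = 40% of starting cells died; -100 = all dead).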 Values without a mark were called inactive. Calls of active or inactive are those of the source. The calls were made as follows: active = growth percent below 10; inactive = the rest.
Assays:
Assay in all cases: NCI-60 one-dose screen, 48 h (100 = growth as untreated, 0 = no growth, -100 = all killed)
Conditions in all cases: 10 µM unless noted
DU-145 prostate = system: DU-145 prostate
K-562 leukemia = system: K-562 leukemia
MALME-3M melanoma = system: MALME-3M melanoma
MDA-MB-231 breast = system: MDA-MB-231 breast
RXF 393 renal = system: RXF 393 renal
SF-268 CNS = system: SF-268 CNS
SF-295 CNS = system: SF-295 CNS
SF-539 CNS = system: SF-539 CNS
UACC-257 melanoma = system: UACC-257 melanoma
M14 melanoma = system: M14 melanoma

Compound	growth (DU-145 prostate)	growth (K-562 leukemia)	growth (MALME-3M melanoma)	growth (MDA-MB-231 breast)	growth (RXF 393 renal)	growth (SF-268 CNS)	growth (SF-295 CNS)	growth (SF-539 CNS)	growth (UACC-257 melanoma)	growth (M14 melanoma)
N#CC(C#N)N=Nc1ccc(Cl)cc1Cl	80.8%	40.7%	77.3%	68.2%	116%	103%	100%	74.7%	87.3%	81.8%
CC(C)C[C@@H](C(=O)N[C@H](C(=O)OC1CCCC1)c1ccccc1)[C@H](O)C(=O)NO	68.3%	22.7%	38.3%	9.77% (active)	7.55% (active)	88.9%	60.8%	52.2%	36%	54.5%
Cc1c(Cl)cccc1C(=O)Nc1nc2c(s1)CN(C(=O)Nc1cccc(C(F)(F)F)c1)CC2	16.8%	11.2%	44.5%	32.3%	-7.27% (active)	35.2%	26%	-26.9% (active)	55.7%	
CCN(CCO)CC(C)Nc1ccc([N+](=O)[O-])c2sc3ccccc3c(=O)c12 (centres undefined)	41.3%	12.5%	13.4%	48.8%	9.27% (active)	36.1%	17.4%	25%	31.5%	29.3%
COc1cc(N2C(=O)[C@H](c3ccccc3)C2c2ccc(SC)cc2)cc(OC)c1OC (some centres undefined)	6.14% (active)	5.06% (active)	63.3%	28%	-4.2% (active)	25.3%	-6.29% (active)	8.41% (active)	33.3%	5.09% (active)
O=C1NC(=Nc2ccc(O)cc2)S/C1=C\c1cccs1	44.6%	14.7%	68.8%	57.9%	41.2%	50%	34.8%	16.7%	70.5%	34.8%
C[C@H]1[C@H](C)CC[C@]2(C(=O)O)CC[C@]3(C)C(=CC[C@@H]4[C@@]5(C)C[C@@H](Cc6cn([C@@H]7O[C@H](CO)[C@@H](O)[C@H](O)[C@H]7O)nn6)[C@H](O)C(C)(C)[C@@H]5CC[C@]43C)[C@H]12	105%	95.4%	108%	102%	118%	103%	98.8%	109%	90.2%	93.9%
Cn1ncc2ccc(-c3nc(-c4ccccc4)[nH]c3-c3n[nH]c(=O)n3C3CC3)cc21	106%	101%	95.6%	98%	106%	102%	101%	97.6%	94.9%	88.4%
CC(=O)c1c(Nc2ccc(F)c(F)c2F)[nH]c2c(F)cc(F)cc2c1=O	18.1%	7.47% (active)	-22.6% (active)	-1.7% (active)	-4.56% (active)	17.9%	-35.3% (active)	1.53% (active)	-18.4% (active)	2.68% (active)
COc1cc(/C=C2\CN(S(=O)(=O)c3ccc(C)cc3)C/C(=C\c3cc(CN4CCCCC4)c(O)c(OC)c3)C2=O)cc(CN2CCCCC2)c1O	-88.1% (active)	-24.2% (active)	-82.4% (active)	-73.1% (active)	-72.1% (active)	-61.1% (active)	-74.7% (active)	-84.8% (active)	-89.6% (active)	-89% (active)
COc1ccc(NC(=O)c2sc3nc4c(cc3c2N)CCCC4)cc1	11.5%	6.99% (active)	54.8%	49.2%	-4.44% (active)	58.8%	8.64% (active)	3.47% (active)	53%	18.3%
Cc1ccc(-c2nc(C#N)c(S(=O)(=O)NCCO)o2)cc1	90%	29.8%	75.5%	75.6%	56.6%	87.4%	101%	46.6%	71.4%	32.5%
CN(C)c1ccc(/C=C/C(=O)c2ccc(Nc3nc(Nc4ccc(F)cc4)nc(Nc4ccc(Cl)cc4)n3)cc2)cc1	84.4%	23.7%	64.3%	80.1%	22.4%	84.1%	44.8%	82.2%	82.2%	54%
CCN(CC)CCCC(C)Nc1ccc2cc(OC)ccc2n1 (centres undefined)	99.9%	131%	114%	104%	112%	91.2%	97.4%	100%	94.7%	99.3%
Cc1cccc(NC(=O)CSc2nc3ccc([N+](=O)[O-])cc3[nH]2)c1	85%	66.5%	62.2%	97.3%	89%	87.8%	62.7%	87.1%	70.9%	79.9%
O=C(CN1C(=O)/C(=C/c2ccco2)SC1=S)NCCc1c[nH]c2ccc(F)cc12	108%	101%	108%	102%	110%	93.6%	99.4%	95.2%	113%	106%
CNCc1cccc2c1OCCOCCN(C)C(=O)CN(C)S(=O)(=O)c1ccc(cc1)-c1cnc(N)c(n1)C(=O)N2	7.84% (active)	-39.5% (active)	-85.3% (active)	67.6%	-0.929% (active)	28.3%	36.1%	-50.7% (active)	41.6%	2.41% (active)
COC(=O)Cc1nc(C#N)c(N(C)C)o1	112%	91.1%	105%	100%	106%	94.8%	100%	99%	95.7%	103%
Nc1c(C(=O)Nc2cccc3ncccc23)sc2nc3c(cc12)C(=O)CCC3	69.9%	31.1%	74.8%	58%	29.3%	71%	21.3%	51.8%	41.6%	50.5%
O=C1Nc2ccccc2C2c3cccn3-c3ccccc3N12 (centres undefined)	94.8%	23.9%	71.7%	47.1%	51.7%	79%	78.6%	83.2%	77.6%	53%
COc1ccc(C/C(C)=C(\c2ccc(O)cc2)c2ccc(OCCN3CCCC3)cc2)cc1	104%	85.5%	94.1%	104%	136%	107%	102%	99.9%	99.1%	95.2%
Cc1ccccc1OCC(O)COc1ccccc1C	120%	114%	88.5%	103%	80.5%	99.4%	98.5%	95.9%	89.2%	98.5%
Cc1ccc2nc(Cl)c(Cn3nnnc3SCc3ccccc3)cc2c1	101%	87.9%	114%	88.2%	99.9%	93.9%	88.1%	94.4%	105%	89.3%
CSCCC(NC(=O)c1ccccc1)C(=O)N/N=C1\S/C(=C/c2ccc(Cl)cc2)C(=O)N1C (centres undefined)	75.1%	41.6%	83.3%	75.6%	75.5%	74.1%	75.2%	93.5%	89.8%	86.6%
CCOC(=O)c1c(C)nc2c(c1N)CC(=O)N2Cc1cc(OC)c(OC)c(OC)c1	80.6%	14.6%	45%	55.3%	73.2%	69.5%	39.5%	66.2%	53%	28.1%
CC1O[C@@H]2C[C@@](O)([C@H]1O)n1c3ccccc3c3c4c(c5c6ccccc6n2c5c31)C(=O)NC4=O (some centres undefined)	57.8%	30%	50.3%	57.8%	49.2%	49.8%	19.2%	33.2%	47.9%	25.7%
